Laboratory results: the supplement of paper PMC11001985
Values without a mark were called inactive.

Compound: C#CCNC(=O)CCSSCCC(=O)NCCc1ccc(C=O)c(C=O)c1
Assay: lysine labeling ratio R10:1 (500 µM / 50 µM probe), SILAC-ABPP in living cells; higher = lower intrinsic lysine reactivity toward the probe, active = 2 or less
Conditions: HeLa; probe concentrations 500 vs 50 µM
How it was run: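 Forward and reverse SILAC label swaps were used with living light and heavy HeLa cells in PBS at room temperature, which were given an alkyne-tagged, disulfide-linked lysine probe at 50 µM or 500 µM. R is the per-lysine filtered median high-probe/low-probe MS1 peptide ratio, with the median then taken across both swap directions. Values are limited to 20.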

Sequence of UniProt P35579 (P35579 whole entry): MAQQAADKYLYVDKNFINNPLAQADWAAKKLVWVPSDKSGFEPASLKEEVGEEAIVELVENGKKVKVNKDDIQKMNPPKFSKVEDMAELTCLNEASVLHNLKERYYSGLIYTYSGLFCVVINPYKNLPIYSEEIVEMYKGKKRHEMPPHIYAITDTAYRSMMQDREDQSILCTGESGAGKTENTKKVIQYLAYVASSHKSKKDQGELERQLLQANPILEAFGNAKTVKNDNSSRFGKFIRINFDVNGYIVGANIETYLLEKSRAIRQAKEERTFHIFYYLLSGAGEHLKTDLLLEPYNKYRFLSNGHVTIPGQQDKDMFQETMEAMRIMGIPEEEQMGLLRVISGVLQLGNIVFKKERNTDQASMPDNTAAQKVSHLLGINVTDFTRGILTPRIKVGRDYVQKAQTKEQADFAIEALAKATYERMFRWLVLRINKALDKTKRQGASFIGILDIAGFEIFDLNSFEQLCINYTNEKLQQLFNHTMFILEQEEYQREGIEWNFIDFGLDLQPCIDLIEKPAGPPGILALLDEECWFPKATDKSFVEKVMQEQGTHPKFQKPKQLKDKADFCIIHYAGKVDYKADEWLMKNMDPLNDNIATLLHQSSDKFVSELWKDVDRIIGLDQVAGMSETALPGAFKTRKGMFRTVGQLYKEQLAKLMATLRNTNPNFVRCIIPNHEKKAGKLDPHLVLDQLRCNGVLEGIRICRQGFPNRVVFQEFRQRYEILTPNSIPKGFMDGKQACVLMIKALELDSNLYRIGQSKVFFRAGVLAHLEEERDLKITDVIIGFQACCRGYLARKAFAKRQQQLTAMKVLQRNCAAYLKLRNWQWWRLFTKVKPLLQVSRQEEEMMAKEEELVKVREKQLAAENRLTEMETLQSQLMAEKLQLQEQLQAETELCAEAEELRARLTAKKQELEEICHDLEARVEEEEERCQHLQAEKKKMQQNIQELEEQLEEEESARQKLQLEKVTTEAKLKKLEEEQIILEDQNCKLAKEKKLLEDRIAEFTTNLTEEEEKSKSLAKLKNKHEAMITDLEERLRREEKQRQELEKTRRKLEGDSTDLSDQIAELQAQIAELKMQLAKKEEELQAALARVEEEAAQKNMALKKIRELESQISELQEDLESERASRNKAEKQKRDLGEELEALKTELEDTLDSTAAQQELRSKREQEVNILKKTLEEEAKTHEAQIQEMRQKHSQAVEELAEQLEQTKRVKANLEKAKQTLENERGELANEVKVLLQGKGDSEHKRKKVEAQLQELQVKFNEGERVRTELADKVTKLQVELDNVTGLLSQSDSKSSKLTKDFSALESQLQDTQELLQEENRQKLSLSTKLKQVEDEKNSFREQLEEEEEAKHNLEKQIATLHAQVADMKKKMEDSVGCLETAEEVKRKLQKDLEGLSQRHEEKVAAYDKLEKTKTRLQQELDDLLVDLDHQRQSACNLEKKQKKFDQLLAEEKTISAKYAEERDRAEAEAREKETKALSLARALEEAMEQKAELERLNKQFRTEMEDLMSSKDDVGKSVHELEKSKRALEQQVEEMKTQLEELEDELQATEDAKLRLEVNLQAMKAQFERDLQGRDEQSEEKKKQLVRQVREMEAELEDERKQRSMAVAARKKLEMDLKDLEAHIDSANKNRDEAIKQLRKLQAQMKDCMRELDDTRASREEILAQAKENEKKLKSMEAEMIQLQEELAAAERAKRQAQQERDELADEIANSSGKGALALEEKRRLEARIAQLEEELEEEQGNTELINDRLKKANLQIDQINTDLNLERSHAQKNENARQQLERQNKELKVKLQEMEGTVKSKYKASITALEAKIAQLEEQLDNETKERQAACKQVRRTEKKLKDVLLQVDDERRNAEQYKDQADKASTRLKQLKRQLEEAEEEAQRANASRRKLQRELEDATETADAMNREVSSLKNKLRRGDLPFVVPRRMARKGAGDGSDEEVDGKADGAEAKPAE
Sequence of UniProt P15941 (P15941 whole entry): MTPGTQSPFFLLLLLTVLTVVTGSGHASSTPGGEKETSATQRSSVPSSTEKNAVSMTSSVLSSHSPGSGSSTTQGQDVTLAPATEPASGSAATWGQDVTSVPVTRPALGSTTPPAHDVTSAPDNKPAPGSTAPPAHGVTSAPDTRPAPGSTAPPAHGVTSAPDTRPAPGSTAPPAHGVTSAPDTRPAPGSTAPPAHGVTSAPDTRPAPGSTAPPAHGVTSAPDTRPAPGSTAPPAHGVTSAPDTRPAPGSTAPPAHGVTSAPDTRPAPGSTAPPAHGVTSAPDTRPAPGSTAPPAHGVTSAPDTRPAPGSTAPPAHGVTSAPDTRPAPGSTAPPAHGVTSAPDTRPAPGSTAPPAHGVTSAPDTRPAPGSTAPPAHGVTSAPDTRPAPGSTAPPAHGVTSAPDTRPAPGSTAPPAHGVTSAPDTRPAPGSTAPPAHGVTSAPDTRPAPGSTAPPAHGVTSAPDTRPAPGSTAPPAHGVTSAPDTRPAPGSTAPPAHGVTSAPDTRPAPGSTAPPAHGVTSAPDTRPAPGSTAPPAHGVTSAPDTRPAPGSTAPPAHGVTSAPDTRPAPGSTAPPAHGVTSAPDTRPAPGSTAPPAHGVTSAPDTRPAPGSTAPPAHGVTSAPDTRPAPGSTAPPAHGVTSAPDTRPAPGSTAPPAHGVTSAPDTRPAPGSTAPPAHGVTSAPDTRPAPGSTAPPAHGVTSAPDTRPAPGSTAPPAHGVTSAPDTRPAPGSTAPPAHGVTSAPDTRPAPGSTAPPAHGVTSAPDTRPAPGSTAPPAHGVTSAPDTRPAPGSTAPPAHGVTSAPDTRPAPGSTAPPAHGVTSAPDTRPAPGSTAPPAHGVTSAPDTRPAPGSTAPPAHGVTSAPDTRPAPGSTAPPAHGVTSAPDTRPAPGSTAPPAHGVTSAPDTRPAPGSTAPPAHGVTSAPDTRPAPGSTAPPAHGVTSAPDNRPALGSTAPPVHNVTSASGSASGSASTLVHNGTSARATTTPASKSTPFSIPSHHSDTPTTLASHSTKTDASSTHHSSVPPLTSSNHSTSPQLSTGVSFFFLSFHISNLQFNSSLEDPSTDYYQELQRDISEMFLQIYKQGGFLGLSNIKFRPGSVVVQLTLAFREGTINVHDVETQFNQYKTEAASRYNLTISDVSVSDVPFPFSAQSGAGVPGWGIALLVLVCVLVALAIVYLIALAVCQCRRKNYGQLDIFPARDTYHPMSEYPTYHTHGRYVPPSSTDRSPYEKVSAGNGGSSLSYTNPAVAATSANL
Sequence of UniProt P08670 (P08670 whole entry): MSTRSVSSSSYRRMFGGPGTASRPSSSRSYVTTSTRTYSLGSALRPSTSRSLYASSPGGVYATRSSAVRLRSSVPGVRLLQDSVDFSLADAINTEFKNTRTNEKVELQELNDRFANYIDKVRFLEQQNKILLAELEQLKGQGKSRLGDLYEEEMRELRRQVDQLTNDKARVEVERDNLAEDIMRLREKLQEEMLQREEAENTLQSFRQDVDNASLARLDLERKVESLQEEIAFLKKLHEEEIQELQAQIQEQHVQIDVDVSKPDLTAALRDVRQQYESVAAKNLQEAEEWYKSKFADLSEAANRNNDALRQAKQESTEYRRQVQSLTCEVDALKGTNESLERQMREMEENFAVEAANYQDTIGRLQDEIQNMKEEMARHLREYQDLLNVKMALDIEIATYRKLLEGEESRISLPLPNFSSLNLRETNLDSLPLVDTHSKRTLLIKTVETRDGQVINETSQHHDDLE
Sequence of UniProt Q99497 (Q99497 whole entry): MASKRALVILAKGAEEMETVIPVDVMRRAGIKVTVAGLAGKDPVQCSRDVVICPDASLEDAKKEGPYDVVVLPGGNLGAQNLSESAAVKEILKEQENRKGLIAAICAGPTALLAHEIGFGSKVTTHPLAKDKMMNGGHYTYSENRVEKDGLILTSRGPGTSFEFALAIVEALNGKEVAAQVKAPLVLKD
Sequence of UniProt Q5T9A4 (Q5T9A4 whole entry): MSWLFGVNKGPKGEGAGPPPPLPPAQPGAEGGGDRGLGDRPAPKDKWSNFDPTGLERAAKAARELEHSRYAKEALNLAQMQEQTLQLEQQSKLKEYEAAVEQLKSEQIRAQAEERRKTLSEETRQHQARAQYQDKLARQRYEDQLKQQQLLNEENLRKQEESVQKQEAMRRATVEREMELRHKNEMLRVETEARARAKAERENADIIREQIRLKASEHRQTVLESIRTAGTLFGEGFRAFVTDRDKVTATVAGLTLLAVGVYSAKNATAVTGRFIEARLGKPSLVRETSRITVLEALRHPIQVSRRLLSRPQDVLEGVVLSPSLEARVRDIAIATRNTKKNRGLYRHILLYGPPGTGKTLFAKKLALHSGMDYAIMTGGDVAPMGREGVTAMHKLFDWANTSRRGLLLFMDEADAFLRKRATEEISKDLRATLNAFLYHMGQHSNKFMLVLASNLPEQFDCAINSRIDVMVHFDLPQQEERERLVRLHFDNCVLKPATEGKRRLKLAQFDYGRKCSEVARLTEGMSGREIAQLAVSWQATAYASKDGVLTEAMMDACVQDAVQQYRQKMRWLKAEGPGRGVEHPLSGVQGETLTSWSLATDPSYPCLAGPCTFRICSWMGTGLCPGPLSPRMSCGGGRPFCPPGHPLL
Sequence of UniProt P10646 (P10646 whole entry): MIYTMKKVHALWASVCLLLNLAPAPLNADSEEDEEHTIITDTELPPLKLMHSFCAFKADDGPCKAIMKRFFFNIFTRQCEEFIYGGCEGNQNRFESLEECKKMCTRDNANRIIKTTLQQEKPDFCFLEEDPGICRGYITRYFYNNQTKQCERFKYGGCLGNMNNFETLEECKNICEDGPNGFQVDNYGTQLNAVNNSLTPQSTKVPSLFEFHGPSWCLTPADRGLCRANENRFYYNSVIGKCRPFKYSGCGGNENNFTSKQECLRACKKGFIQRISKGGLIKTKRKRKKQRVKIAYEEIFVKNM
Sequence of UniProt P32970 (P32970 whole entry): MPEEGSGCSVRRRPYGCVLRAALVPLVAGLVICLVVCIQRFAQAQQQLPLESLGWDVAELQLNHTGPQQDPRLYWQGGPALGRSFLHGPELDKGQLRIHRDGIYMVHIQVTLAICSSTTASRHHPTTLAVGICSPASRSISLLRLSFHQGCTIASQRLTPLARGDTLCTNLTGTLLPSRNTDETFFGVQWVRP

| Target | lysine labeling ratio R10:1 |
| --- | --- |
| UniProt Q96TA1 (lysine site: K479) | 2.71 |
| UniProt P61513 (lysine site: K13) | 1.64 (active) |
| UniProt Q9UHN6 (lysine site: K1182) | 6.32 |
| PLS3 (lysine site: K52) (UniProt P13797) | 2.05 |
| CD70 (lysine site: K93) (UniProt P32970) | 3.66 |
| CACNA2D1 (lysine site: K106) (UniProt P54289) | 3.84 |
| ITGA1 (lysine site: K546) (UniProt P56199) | 0.96 (active) |
| UniProt P21589 (lysine site: K433) | 3.8 |
| CYR61 (lysine site: K208) (UniProt O00622) | 2.96 |
| PTPRM (lysine site: K231) (UniProt P28827) | 1.53 (active) |
| EEF2 (lysine site: K42) (UniProt P13639) | 1.82 (active) |
| UniProt Q6PIU2 (lysine site: K359) | 1.48 (active) |
| TKT (lysine site: K59) (UniProt P29401) | 4.48 |
| PCNA (lysine site: K254) (UniProt P12004) | 1.56 (active) |
| TFPI (lysine site: K101) (UniProt P10646) | 7.9 |
| PARK7 (lysine site: K188) (UniProt Q99497) | 1.98 (active) |
| UniProt Q9NYQ6 (lysine site: K2118) | 2.31 |
| MYH9 (lysine site: K1673) (UniProt P35579) | 5.57 |
| UniProt P61160 (lysine site: K253) | 3.35 |
| UniProt P15941 (lysine site: K1125) | 3 |

| Target | lysine labeling ratio R10:1 |
| --- | --- |
| NUCB1 (lysine site: K364) (UniProt Q02818) | 2.75 |
| HNRNPU (lysine site: K343) (UniProt Q00839) | 3.69 |
| TNKS1BP1 (lysine site: K1680) (UniProt Q9C0C2) | 2.22 |
| PTK7 (lysine site: K518) (UniProt Q13308) | 1.76 (active) |
| CDCP1 (lysine site: K369) (UniProt Q9H5V8) | 2.97 |
| RPL5 (lysine site: K48) (UniProt P46777) | 1.91 (active) |
| MISP (lysine site: K540) (UniProt Q8IVT2) | 1 (active) |
| RPL4 (lysine site: K239) (UniProt P36578) | 2.48 |
| ATAD3B (lysine site: K214) (UniProt Q5T9A4) | 2.61 |
| VIM (lysine site: K439) (UniProt P08670) | 8.7 |
| TGFBR3 (lysine site: K685) (UniProt Q03167) | 1.81 (active) |
| FAT4 (lysine site: K2221) (UniProt Q6V0I7) | 4.75 |
| SLC25A13 (lysine site: K235) (UniProt Q9UJS0) | 2.23 |
| KTN1 (lysine site: K617) (UniProt Q86UP2) | 1.17 (active) |
| DCTN2 (lysine site: K175) (UniProt Q13561) | 2.59 |
| SPTAN1 (lysine site: K1838) (UniProt Q13813) | 0.73 (active) |
| RPL4 (lysine site: K182) (UniProt P36578) | 1.85 (active) |
| ARHGDIA (lysine site: K43) (UniProt P52565) | 1.51 (active) |
| CALD1 (lysine site: K605) (UniProt Q05682) | 3.32 |
| MYH9 (lysine site: K1828) (UniProt P35579) | 2.77 |
